NALP3 yeast inh: blocks the NALP3 inflammasome reconstituted in yeast. 0.39% of 330,000 active. inhibition, % at 10 µM. AID 2825. Yeast reconstituted NLRP3/ASC/caspase-1, beta-gal luminescence, 24 h;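 active = inhibition of 50% or more; inactive = inhibition below 50%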;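 also: plate controls were induced DMSO wells for no effect and uninduced yeast grown without galactose for full effect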
TIM10 inh: inhibits growth of TIM10 yeast strain. AID 463195. S. cerevisiae TIM10 strain growth, BacTiter-Glo luminescence, 24 h. 1.4% of 330,000 active. inhibition, % at 10 µM;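 active = inhibition of 40% or more at the single tested concentration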;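 also: wild-type TIM10 isogenic control strain grown at permissive 25 °C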
tim10-1 inh: tim10-1 yeast growth inhibition | AID 463190 | inhibition, % at 20 µM | S. cerevisiae tim10-1 ts strain growth, BacTiter-Glo, 24 h | 2.2% of 330,000 active;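 active = inhibition of at least 40%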;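 also: mutant grown at 25 °C; 0% = DMSO wells with yeast and 100% = wells holding no yeast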
PfHsp90 yeast 2: reduces growth (ATP signal) of yeast expressing P. falciparum Hsp90. S. cerevisiae expressing PfHsp90, BacTiter-Glo ATP, 48 h; yeast lacking PDR1 and PDR3 efflux regulators. 0.32% of 310,000 active. AID 504621. inhibition, % at 9.4 µM;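 active = every replicate shows inhibition above about 80%, whatever the replicate mean, limit read from the data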;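 also: 0% = DMSO neutral controls and 100% = 20 µM radicicol positive controls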
tim23-1 inh: tim23-1 yeast growth inhibition; inhibition, % at 20 µM; AID 463212; 1.3% of 330,000 active; S. cerevisiae tim23-1 growth, BacTiter-Glo luminescence, 24 h;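 active = growth inhibition of the mutant yeast at or above 50%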;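 also: temperature-sensitive mutant grown at 25 °C; plate controls were DMSO-treated mutant yeast for no effect and medium wells lacking yeast for full effect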
SKKanGAS inh: inhibitors of SKKanGAS S. pyogenes growth in kanamycin (SK-promoter or general growth effect) | BacTiter-Glo, 6 h | inhibition, % at 7.5 µM | 1.3% of 300,000 active | AID 1662;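 active = mean replicate score, as percent of positive control median, at least 50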;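 also: strain carries kanamycin resistance gene driven by streptokinase promoter and grows in 40 µg/ml kanamycin; loss of luminescence reflects streptokinase promoter inhibition or plain growth inhibition; 0% = median of DMSO wells and 100% = positive control at its reference dose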
tim10 confirm: TIM10 yeast growth inhibition, confirmed; S. cerevisiae tim10 strain growth, BacTiter-Glo luminescence, 24 h; inhibition, % at 10 µM; shares compounds with TIM10 inh; 63% of 4,600 active;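 active = inhibition of yeast growth at or above a set limit in either of two replicates at 10 µM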;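 also: this counterscreen used the strain with wild-type TIM10; 0% = yeast with DMSO and 100% = medium wells lacking yeast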
tim23-1 confirm: confirmation of tim23-1 mutant yeast growth inhibitors | shares compounds with tim23-1 inh | S. cerevisiae tim23-1 growth, BacTiter-Glo luminescence, 24 h | inhibition, % at 20 µM | 83% of 4,400 active;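 active = inhibition above about 39% in either of two replicate wells at 20 µM, limit read from the data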;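 also: temperature-sensitive tim23-1 mutant grown at 25 °C; 0% = DMSO wells with yeast and 100% = medium wells without yeast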
An asterisk follows results filed as active; / = no result given. Most compounds without a hit are left out; they make up all but 4.6% or so of the library.

SMILES | NALP3 yeast inh | TIM10 inh | tim10-1 inh | PfHsp90 yeast 2 | tim23-1 inh | SKKanGAS inh | tim10 confirm | tim23-1 confirm
CCOC(=O)N1CCC2(CC1)C(C#N)=C(N)Oc1c2sc2nc(C)cc(C)c12 | 6 | 51* | 36 | -36 | 61* | 31 | 36* | 51*
O=C(/C=C/c1cccc([N+](=O)[O-])c1)c1ccco1 | 23 | 62* | 35 | 85* | 64* | -2 | 76* | 3
CCOCC(=O)Nc1cc(C(=O)Nc2ccccc2)ccc1Cl | 6 | 54* | 19 | 7 | 60* | -1 | 45* | 67*
Nc1cccc(Oc2ccc([N+](=O)[O-])cc2)c1 | 18 | 11 | 3 | 0 | 16 | -11 | / | /
CC(=O)c1ccc(N2CCN(c3ncccn3)CC2)c([N+](=O)[O-])c1 | 23 | 13 | 19 | -9 | 25 | -1 | / | /
N/C(=N\OC(=O)/C=C/c1ccccc1)c1ccncc1 | 2 | 13 | 12 | -6 | 7 | -34 | / | /
CCN(CC)Cc1ccc(NC(=O)c2sc3cc(Cl)ccc3c2Cl)cc1 | 28 | 44* | 18 | 12 | 19 | 4 | 40* | /
Cc1ccnc2c1ccc1c(C)ccnc12 | 35 | 50* | 35 | 30 | 71* | / | -28 | 60*
O=C(COc1cccc(NC(=O)c2ccco2)c1)c1ccccc1 | 0 | 48* | 21 | / | 54* | -1 | 25 | 66*
C[C@]12CC[C@H](O)CC1=CCC1C2CC[C@@]2(C)C1CC[C@@H]2NC(=O)[C@@H](N)Cc1ccccc1 (stereo partly specified) | 46 | 55* | 34 | 40 | 58* | / | 60* | 55*
Oc1c(Cl)cc(Cl)cc1CNc1nccs1 | 21 | 9 | -19 | -6 | 51* | 4 | / | 52*
CN1/C(=C\C(=O)COC(=O)c2nccnc2N)C(C)(C)c2ccccc21 | 22 | 1 | 13 | -35 | 16 | 3 | / | /
CCN(CC(=O)Nc1cccc(S(=O)(=O)N2CCOCC2)c1)Cc1ccccc1 | 12 | 6 | 20 | / | 19 | -11 | / | /
CCN1/C(=C\C=C(C(C)=O)C(C)=O)Sc2ccccc21 | 28 | 20 | 7 | 30 | 8 | -5 | / | /
CCOC(=O)CNc1c(-c2ccc(Cl)cc2)nc2cnccn12 | 7 | 12 | 25 | / | 40 | -7 | / | /
O=Cc1ccccc1OCCOc1ccc([N+](=O)[O-])cc1 | 23 | 76* | 36 | 10 | 58* | -21 | 68* | 90*
CN(CC(=O)Nc1ccc(C#N)cc1)Cc1ccc(Cl)cc1 | 30 | -1 | 8 | 4 | 25 | -2 | / | /
CC(C)C(Cl)=NOC(=O)Nc1ccc(S(N)(=O)=O)cc1 | / | / | / | 22 | / | / | / | /
Oc1c(Br)cc(Br)cc1CNc1ccccn1 | 46 | 51* | 18 | -6 | 67* | 15 | 20 | 74*
COc1ccc(C(=O)NC(=S)N(C)C2CCCCC2)cc1Br | 28 | 42* | 38 | -45 | 55* | 73* | 13 | 49*
COCCC(=O)Nc1c(-c2ccccc2)c2cc(Br)ccc2[nH]c1=O | 29 | -2 | -26 | -10 | 1 | -5 | / | /
c1ccc(/N=C2\N=C(Nc3ccccn3)c3ccccc32)nc1 | 21 | 46* | 33 | -2 | 48 | 60* | 29 | /
COc1ccc(O)c(-c2cc(-c3ccccc3Cl)[nH]n2)c1 | -8 | 50* | 39 | -17 | 81* | 59* | 57* | 72*
CCOc1cc(-c2cc(-c3ccc(C)o3)nc(N)c2C#N)ccc1O | 6 | 43* | 40 | -79 | 31 | 16 | 21 | /
O=[S@]1Oc2ccccc2-c2ccccc21 | 17 | 58* | 5 | 110* | 69* | 1 | 76* | -41
SMILES | NALP3 yeast inh | TIM10 inh | tim10-1 inh | PfHsp90 yeast 2 | tim23-1 inh | SKKanGAS inh | tim10 confirm | tim23-1 confirm
N#Cc1ccc(Oc2ncccn2)cc1 | 0 | 2 | 18 | 6 | -5 | 5 | / | /
Cc1[nH]nc(N)c1N=Nc1ccc(Br)cc1 | 19 | 29 | 14 | / | -264 | 16 | / | /
CCC1Nc2ncnc(N3CCN(c4ccccc4)CC3)c2N(Cc2ccc(Br)cc2)C1=O (stereo unspecified) | 42 | 28 | 28 | -36 | 34 | 23 | / | /
CCCc1ccc(C(=O)O/N=C(\N)c2ccccn2)cc1 | 32 | 52* | 34 | 7 | 51* | 15 | 64* | 57*
COc1ccc(C(=O)Nc2ccc3ccccc3c2)c(OC)c1 | 30 | 57* | 18 | 18 | 60* | 8 | 62* | 80*
CCN(CC(=O)Nc1c(F)cccc1F)C(=O)C1CCN(S(=O)(=O)c2ccc(C)cc2C)CC1 | -1 | 1 | 11 | / | -1 | -11 | / | /
O=c1c2c(n3cnnc3n1C1CCCCC1)-c1ccccc1CC21CCCCC1 | -15 | 30 | 31 | -23 | 54* | 15 | / | 15
CC1CCCC(NC(=O)NC(=O)CCl)C1C (stereo unspecified) | -23 | 37 | 32 | -18 | 47 | -9 | / | /
COc1ccc(C(=O)OC(C)C(=O)NC2CCCc3ccccc32)cc1OC (stereo unspecified) | 18 | 4 | -9 | 1 | 24 | / | / | /
N/C(=N\OC(=O)c1ccc(Cl)cc1[N+](=O)[O-])c1ccccn1 | 9 | 62* | 7 | 1 | 77* | -1 | 71* | 71*
CCOC(=O)/C(C#N)=C/c1cc2ccc(C)cc2nc1Cl | 15 | 42* | 22 | -10 | 56* | 6 | 7 | 64*
CCOc1ccc(C2=Nn3c(CC)nnc3SC2)cc1 | 15 | -6 | 1 | -16 | 5 | / | / | /
O=C(Nc1ccc(SC(F)F)cc1)c1ccc(F)cc1 | 21 | 15 | 8 | 20 | 20 | -6 | / | /
CCN1C(=O)[C@H]2[C@@H](c3ccc(-c4ccccc4)c(OC)c3)N[C@@](CC(C)C)(C(=O)OC)[C@H]2C1=O | 11 | 13 | 3 | -5 | 28 | / | / | /
O=C(NC(=S)Nc1ccc(O)cc1)C1CCCC1 | 12 | 44* | 38 | 16 | 54* | / | 33* | 54*
Cc1ccc(NC(=O)Nc2ccc(F)c(Cl)c2)cc1 | 23 | -31 | -22 | -8 | -5 | -1 | / | /
C[C@H](NS(=O)(=O)OCC(Cl)(Cl)Cl)C1CC1c1ccccc1 (stereo partly specified) | 16 | 27 | 30 | 5 | 42 | 24 | / | /
O=C(Cn1ccc(NC(=O)OCc2ccccc2)nc1=O)NCc1ccc2[nH]ccc2c1 | 19 | -3 | -10 | / | -2 | / | / | /
